# This is part of a sample that, as a whole, favours compounds with a hit. Of some 83,000 tested, about 20% had one in any assay.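 In brief: 96-well plates, 48 h treatment, single concentration, percent growth endpoint.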 A number with no mark means an inactive call. Calls of active or inactive are those of the source. The calls were made as follows: active = growth percent below 10; inactive = the rest.
# Key:
# Experiment in all cases: NCI-60 one-dose screen, 48 h (100 = growth as untreated, 0 = no growth, -100 = all killed)
# Details in all cases: 10 µM unless noted
# HCT-15 colon = test system: HCT-15 colon
# HT29 colon = test system: HT29 colon
# SNB-75 CNS = test system: SNB-75 CNS
# SNB-19 CNS = test system: SNB-19 CNS
# U251 CNS = test system: U251 CNS
# PC-3 prostate = test system: PC-3 prostate
# SK-MEL-5 melanoma = test system: SK-MEL-5 melanoma
# UACC-62 melanoma = test system: UACC-62 melanoma
# LOX IMVI melanoma = test system: LOX IMVI melanoma
# SK-MEL-28 melanoma = test system: SK-MEL-28 melanoma
Structure (SMILES),growth (HCT-15 colon),growth (HT29 colon),growth (SNB-75 CNS),growth (SNB-19 CNS),growth (U251 CNS),growth (PC-3 prostate),growth (SK-MEL-5 melanoma),growth (UACC-62 melanoma),growth (LOX IMVI melanoma),growth (SK-MEL-28 melanoma)
COc1cc(/C=N/Nc2nc(-c3ccc(F)cc3)c(C#N)c(N3CCOCC3)n2)ccc1O,99.9%,96%,84%,92.9%,97.6%,96.4%,102%,99%,107%,99.9%
C=C(C)[C@@H]1CC[C@]2(C(=O)O)CC[C@]3(C)[C@H](CC[C@@H]4[C@@]5(C)C[C@@H](CC#Cc6ccc(Cl)cc6)C(=O)C(C)(C)[C@@H]5CC[C@]43C)[C@@H]12,45.5%,30.1%,70%,54%,28.1%,25.9%,51.8%,-20.2% (active),59.6%,-23.1% (active)
CCCn1c2cc(OCc3cn(-c4ccc(Br)cc4)nn3)ccc2c2ccnc(C)c21,73.5%,57.9%,-1.81% (active),53.8%,33.8%,74.5%,76.8%,38.8%,72.7%,80.3%
COc1ccc(-c2nc(C#N)c(NCC(c3ccc(Cl)cc3)N3CCCCC3)o2)cc1 (stereo not given),69.4%,85.6%,91%,113%,96%,75.3%,93.2%,90.4%,93.8%,94.3%
Cc1nccc2c3ccc(OCc4cn(-c5ccc(Br)cc5)nn4)cc3n(CC(C)C)c12,36.4%,4.32% (active),89.5%,59.6%,36.9%,30.7%,13.1%,38.4%,52.2%,67.2%
Cc1ccn2c3c(c(C(=O)O)c2c1)C(=O)c1ccccc1C3=O,58.8%,39.5%,87.8%,50.4%,74.9%,84.8%,-98.9% (active),0.126% (active),48.9%,46%
COc1ccc2nc3nc4ccc[nH]c4cc3c2c1,82.9%,97.7%,82.5%,105%,94.8%,93.2%,88.6%,105%,95.1%,110%
N#Cc1c(-c2ccc(Cl)cc2)cc(-c2cc3ccccc3o2)nc1SCC(=O)c1ccc(Cl)cc1,91.4%,97.1%,76.7%,99.9%,93.8%,84.6%,100%,93.5%,91%,100%
Oc1c(CCl)cc(Cl)cc1Cc1cc(Cl)cc(Cc2cc(Cl)cc(CCl)c2O)c1O,12.8%,56.9%,56.8%,27.6%,31.7%,17.9%,-1.94% (active),4.56% (active),47.7%,30%
CSc1nc(-c2ccc(F)cc2)c(C#N)c(N2CCOCC2)n1,98.6%,92.3%,73.8%,92.9%,89.3%,89.9%,94.8%,78.9%,99.2%,101%
O=C(CN1N=C(c2ccc(F)cc2)CCC1=O)Nc1nc2ccccc2s1,86%,1.85% (active),-49.1% (active),94.4%,16%,5.7% (active),89.3%,79.6%,-89.5% (active),100%
O=C1CCC23OC(c4ccccc4N12)C(O)C(O)C3O (stereo not given),109%,91.6%,113%,101%,105%,95.6%,111%,98.5%,100%,118%
O=C(O)c1cn(C2CC2)c2cc(N3CCN(Cc4nnc(Nc5ccccc5)o4)CC3)c(F)cc2c1=O,101%,93.8%,82.2%,108%,105%,105%,106%,100%,87.9%,100%

# From PubChem BioAssay (NCI)
